Where “and” joins values, the source holds several entries; their conditions need not be identical. Equal values may be shown once. Records with an inconclusive call do not appear. Values without a mark were called inactive. Calls of active or inactive are those of the source. Calls follow the shape of the dose curve; as a rule, active = well fitted inhibition curve with a large enough effect; inconclusive = small, poorly fitted or top-dose-only effect; inactive = flat fitted curve, though single readings scatter.

In one assay the test system is HB3. Briefly: qHTS profiling for inhibitors of Plasmodium falciparum proliferation (AID 504749). The note with it: P. falciparum in erythrocytes, SYBR Green DNA, 72 h; series mostly up to 28.7 µM. In a few lines:
(§1)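 Readout was DNA-dye fluorescence from lysed cultures, ex 485/em 535 nm. Parasitized red cells had grown 72 h with compound; data scaled between 0.29 uM artemisinin and DMSO wells and corrected using vehicle-only plates.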
(In general: In qHTS, concentration-response curves come from the screen itself.)

Another assay relates to ICS. The description is as above. To be noted: P. falciparum in erythrocytes, SYBR Green DNA, 72 h; series mostly up to 28.7 µM. In a few lines: as §1
In a further assay the test system is N140. Described as above. To be noted: P. falciparum in erythrocytes, SYBR Green DNA, 72 h; series mostly up to 28.7 µM. In a few lines: as §1
In the next assay the test system is P94_40. Described as above. The note with it: P. falciparum in erythrocytes, SYBR Green DNA, 72 h; series mostly up to 28.7 µM. In a few lines: as §1
In the next assay the test system is PAD. Described as above. To be noted: P. falciparum in erythrocytes, SYBR Green DNA, 72 h; series mostly up to 28.7 µM. In a few lines: as §1
In a further assay the test system is PC15. The description is as above. The note with it: P. falciparum in erythrocytes, SYBR Green DNA, 72 h; series mostly up to 28.7 µM. The method, boiled down: as §1
The test system of the next assay is PC49. The description is as above. To be noted: P. falciparum in erythrocytes, SYBR Green DNA, 72 h; series mostly up to 28.7 µM. The method, boiled down: as §1
The test system of a further assay is SC27B. The assay is described as above. To be noted: P. falciparum in erythrocytes, SYBR Green DNA, 72 h; series mostly up to 28.7 µM. The method, boiled down:
as §1

Another assay deals with TAB113. The assay is described as above. To be noted: P. falciparum in erythrocytes, SYBR Green DNA, 72 h; series mostly up to 28.7 µM. In a few lines:
as §1

The next assay concerns TAB165. The assay is described as above. The note with it: P. falciparum in erythrocytes, SYBR Green DNA, 72 h; series mostly up to 28.7 µM. In a few lines:
as §1

The test system of another assay is W2. Described as above. The note with it: P. falciparum in erythrocytes, SYBR Green DNA, 72 h; series mostly up to 28.7 µM. In a few lines:
as §1

The test system of the next assay is CRL-7250. Briefly: Cytotoxic Profiling of Annotated Libraries Using Quantitative High-Throughput Screening (AID 1296008). As to max response: % is scaled to controls: 0 for no effect and ±100 for the full control effect. To be noted: Five cell lines viability, CellTiter-Glo ATP luminescence, 48-72 h; max response: stronger effect = lower value. In a few lines: (§2)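 Cells exposed to compounds for 48 or 72 hr at 37 degrees Celsius. Viability read as ATP-coupled luminescence with CellTiter-Glo after 10 min at room temperature.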
(In general: In ATP-based viability assays light output follows the ATP content of the culture.)

The test system of a further assay is HEK293. The description is as above. The note with it: Five cell lines viability, CellTiter-Glo ATP luminescence, 48-72 h; max response: stronger effect = lower value. The method, boiled down: as §2
Another assay deals with HaCat. Described as above. The note with it: Five cell lines viability, CellTiter-Glo ATP luminescence, 48-72 h; max response: stronger effect = lower value. The method, boiled down: as §2
Another assay relates to KB-3-1. The assay is described as above. The note with it: Five cell lines viability, CellTiter-Glo ATP luminescence, 48-72 h; max response: stronger effect = lower value. In a few lines:
as §2

For a further assay, the system named is JCK. Description: qHTS profiling for inhibitors of Plasmodium falciparum proliferation (AID 504749). To be noted: P. falciparum in erythrocytes, SYBR Green DNA, 72 h; series mostly up to 28.7 µM. The method, boiled down: as §1
The next assay concerns TAB109. The description is as above. To be noted: P. falciparum in erythrocytes, SYBR Green DNA, 72 h; series mostly up to 28.7 µM. The method, boiled down:
as §1
Also: nearly all actives have a fitted effect of over 60% in size.
Potency is read from the fitted curve at half-maximal effect.

For the molecule `CCCc1nc2c(C)cc(-c3nc4ccccc4n3C)cc2n1Cc1ccc(-c2ccccc2C(=O)O)cc1`, the Potency in the assay with HB3 was 10000 nM (active); with ICS, 631 nM (active); in the assay on N140, 1410 nM (active); in the assay with P94_40, 1780 nM (active); in the assay with PAD, 1000 nM (active); with PC15, 2510 nM (active). In addition, the Potency in the assay on PC49 was 2510 nM (active); with SC27B, 1580 nM (active); in the assay with TAB113, 2240 nM (active); in the assay on TAB165, 1580 nM (active); in the assay with W2, 1900 nM (active). Moreover, the max response in the assay with CRL-7250 is -5.08% and 4.25%; with KB-3-1, 14.7% and 4.38%. Also, the result in the assay with HEK293 and with HaCat was inactive.
`CCCC(CCC)C(=O)O`: the max response is -7.38% and -1.13% in the assay with CRL-7250; -7.93% and 2.58% with HEK293; 5.52% and 6.84% in the assay with KB-3-1.
Take `COc1ccc(-c2ccc3c(N4CCOC[C@H]4C)nc(N4CCOC[C@H]4C)nc3n2)cc1CO`: the Potency in the assay with CRL-7250 was 9.3 nM (active); in the assay on HEK293 it was 16.6 nM (active); in the assay with KB-3-1, 11.8 nM (active).
In the case of `Cn1cnc([N+](=O)[O-])c1Sc1ncnc2nc[nH]c12`, the Potency entry with HB3, in the assay with JCK, with PAD, in the assay on PC49, with SC27B and in the assay with TAB109 was “inactive” throughout. In addition, in the assay with TAB113, the Potency entry is “inactive”. The Potency in the assay on TAB165 is 11200 nM (active); in the assay on CRL-7250, 3.4 µM (active) and 10.6 µM (active); in the assay on HEK293, 10500 nM (active); with HaCat it was 2.7 µM (active) and 15 µM (active) and 11.8 µM (active); in the assay with KB-3-1 it was 2960 nM (active).
`NC(=O)c1ccc(I)c([N+](=O)[O-])c1`: the max response in the assay with CRL-7250 was 1.49%; in the assay with KB-3-1, 7.82%. Further, in the assay with HEK293, the molecule was classed as inactive.
As for `COc1ccc(CC2=NN3C([C@@H](CCc4ccccc4)[C@@H](C)O)=NC(C)C3C(=O)N2)cc1OC` (some centres undefined), the max response in the assay on CRL-7250 is -0.833%; in the assay on HEK293 it was -3.77%; in the assay on HaCat it was -7.5%; with KB-3-1 it was 9.1%.
As for `CS(=O)(=O)c1ccc(C(=O)Nc2ccc(Cl)c(-c3ccccn3)c2)c(Cl)c1`, the max response is -4.31% and 3.97% in the assay on CRL-7250; -6.21% in the assay with HEK293; -0.0394% in the assay with HaCat; 9.49% and -9.43% in the assay with KB-3-1.
Regarding `CCOc1cc(C(=O)Nc2ccc(Cl)c(-c3nc4ccccc4[nH]3)c2)cc(OCC)c1OCC`, the call with CRL-7250 was inactive. In addition, the Potency in the assay with HEK293 was 16600 nM (active). Moreover, the max response with HaCat is 1.32% and 3.52%; in the assay on KB-3-1, -16% and -9.64%.
In the case of `O=C(NOC[C@H](O)CO)c1ccc(F)c(F)c1Nc1ccc(I)cc1F`, the Potency with CRL-7250 is 3.32 µM (active) and 3.66 µM (active); in the assay on HaCat, 8.33 µM (active) and 23.1 nM (active). Besides, in the assay with HEK293, the outcome was inactive. Also, the max response in the assay with KB-3-1 was 4.78% and 5.99%.
For `CO[C@@H]1[C@H](N(C)C(=O)c2ccccc2)C[C@H]2O[C@]1(C)n1c3ccccc3c3c4c(c5c6ccccc6n2c5c31)C(=O)NC4`, the Potency was 1480 nM (active) with CRL-7250, 8330 nM (active) in the assay with HEK293, 3.72 µM (active) in the assay on HaCat and 3320 nM (active) in the assay on KB-3-1.
On to `Cc1csc(NC(=O)c2sc3nc4c(c(C(F)(F)F)c3c2N)CCC4)n1`, for which the max response is -0.546% and -0.36% with CRL-7250; -22.1% in the assay with HEK293; 1.14% and -9.3% in the assay with KB-3-1.
Consider `CCN(c1ccccc1)c1cc(NC)[n+](C)c(C)n1`, for which the max response is -1.6% in the assay on CRL-7250, 1.35% in the assay on HEK293 and 7.88% in the assay on KB-3-1. Moreover, in the assay with HaCat, the molecule was classed as inactive.
Turning to `O=C(Nc1nc2ccccc2n1CCN1CCOCC1)c1cccc([N+](=O)[O-])c1`, the molecule was called inactive in the assay with CRL-7250 and in the assay with HEK293. In the assay with KB-3-1, the max response was 4.26%.
As for `COc1ccc(-c2oc3cc(OC)ccc3c2C(=O)c2ccc(C#N)cc2)cc1`, the molecule was classed as inactive in the assay with CRL-7250, in the assay with HEK293 and in the assay on KB-3-1.

The values are drawn from PubChem BioAssay (NCATS).
